In PubChem BioAssay AID1259416 (Broad Institute, 2018):
The campaign covered roughly 69,000 compounds. About 2,600 (3.8%) were called active. What follows is part of a selection rich in actives, with near analogues and random picks from the rest. Unmarked numbers belong to inactive results. No stated cut-off is given here; in the data, active means activity change below about -70% (passing the limit was not always enough); inconclusive means no clear call, values can overlap the other calls.

Assay: T. gondii growth inhibition with IFN-gamma, primary screen, cell-based (AID 1259416);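 further: host cells are HeLa cells infected with Toxoplasma gondii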
Conditions: Toxoplasma gondii growth in IFN-gamma-treated host cells; stronger effect = lower value; concentration not given here

Structure (SMILES) | activity change, negative = inhibition
C[C@@H]1CN([C@@H](C)CO)S(=O)(=O)c2ccc(C#Cc3cccc(F)c3)cc2O[C@H]1CN(C)S(=O)(=O)c1cn(C)cn1 | -31.1%
COc1ccc(-n2c(=O)c(C(=O)Nc3ccccc3C)c(O)c3cccnc32)cc1 | 33.1%
CNc1nc(N2CCN(Cc3nccn3C(C)C)CC2)nc2c1CCC2 | 8.7%
Cc1ncc(C(=O)O)c(-c2ccccc2)n1 | 0.375%
Cc1cc(C(=O)N2CCc3c(COCCN(C)C)cncc3C2)no1 | -28.8%
Cn1nc(C(=O)O)c2ccccc2c1=O | 58.7%
CSc1nn2c(C)cc(C)nc2c1C#N | 44.4%
CO[C@@H]1CN(C)C(=O)c2cc(NC(=O)NC3CCCCC3)ccc2OC[C@H](C)N(CC2CCOCC2)C[C@H]1C | -30.9%
O=C(/C=C/c1ccc2c(c1)OCO2)NCc1ccc(F)cc1 | 2.56%
COC(=O)c1c(NCc2c(C)noc2C)c2cccc(Cl)c2[nH]c1=O | 7.07%
CCOc1ccccc1CNC(=O)c1nc(-c2cccc(F)c2)n2c1CCCCC2 | -84.4% (active)
COc1cc(/C=C/CN2CCC3(CC2)c2ccccc2[C@@H](NC(=O)C(C)C)[C@@H]3OC)ccc1O | 12.6%
Cc1nc(-c2cccnc2)sc1C(=O)N(CCN(C)C)Cc1ccc2c(c1)OCO2 | -47.1%
Cc1ccc(-c2nnn(CC(=O)N(CC(=O)NC(C)(C)C)c3ccc(C(C)C)cc3)n2)o1 | -40.3%
COc1ccc(-c2nc(Nc3ccc(C(C)C)cc3)c3ccccc3n2)cc1 | -22%
CN1CCN(C(=O)c2cncc(N3CCC4(CCOCC4)CC3)n2)CC1 | -7.63%
Cn1nc(CC(=O)Nc2cccc(Cl)c2)c2ccccc2c1=O | -79% (active)
COc1cc(-c2nc(CN3[C@@H]4CC[C@H]3CNC(=O)C4)c(C)o2)cc2c1OCO2 | -3.36%
CC(=O)Nc1ccccc1OC(=O)N1CCOCC1 | 0.117%
O=S(=O)(NCc1ccccc1)N1CCCC1c1ccccn1 (centres undefined) | -3.86%
CCSCCN(C(=O)c1nnc2nc(C)cc(C)n12)C1CCCCC1 | -3.21%
CS(=O)(=O)N1CCO[C@H]2[C@@H](OCc3cccnc3)CC[C@H]21 | 37.3%

Structure (SMILES) | activity change, negative = inhibition
O=C(c1ccc(F)cc1)N1CCc2c([nH]c3ccccc23)C1c1ccccc1 (centres undefined) | 63%
CSc1nnc(SC)n1CCNC(=O)Nc1cccc(Cl)c1 | -80.6% (active)
Cc1ccc(N2CC3(CCN(C(=O)COc4ccccc4)C3)CC2=O)cc1 (centres undefined) | -15.8%
O=C(c1cccc(Cl)c1)N1CCC2(CC1)Nc1cc(F)ccc1-n1cccc12 | 50.9%
O=C(NC1CC1)C1CN(Cc2cnc(NCc3ccccc3)nc2)CCN1 (centres undefined) | -0.724%
CC(C)c1cc(CN(C)C(=O)c2ccc(C#CC(C)(C)O)o2)on1 | 1.77%
Cc1ccc2oc(CN(CCCO)Cc3sccc3C)c(C)c2c1 | -33.4%
C[C@H]1CN([C@@H](C)CO)C(=O)c2cccc(NC(=O)c3ccc(-c4nccs4)cc3)c2O[C@@H]1CN(C)C(=O)Nc1ccc(C(F)(F)F)cc1 | -80.3% (active)
CC(=O)N1CCC(c2cc3c(ncn3C(C)C)c(-c3ccccc3)n2)CC1 | -106% (active)
O=C(Nc1nc(-c2ccc(Br)cc2)cs1)c1c(O)c2ccccc2[nH]c1=O | 8.75%
CCCc1ccc(N2C(=O)C3CCC(C)CC3C2=O)cc1 (centres undefined) | 7.51%
Cc1nc(SCc2nc(C(c3ccccc3)c3ccccc3)no2)[nH]c(=O)c1C | -95.3% (active)
Cc1cc(NC(=O)CC2CCCCC2)n(-c2ncnc3c2cnn3-c2ccc(Cl)cc2)n1 | 16.1%
CCOC(=O)c1nc(N2CCC(c3ccccc3)C2)c2ccccc2n1 (centres undefined) | 11.8%
Cc1ccc(-c2nc3c(s2)CN(C(=O)Nc2ccc(C)cc2C)CC3)cc1 | 210%
CCc1c2c(nc3ccc(O)cc13)-c1cc3c(c(=O)n1C2)COC(=O)[C@]3(O)CC | -86.3% (active)
CCCCCc1ccc(C#Cc2ccc(OC(F)F)cc2)cc1 | 5.21%
Cc1[nH]c2ccccc2c1Sc1ccc(Cl)cc1 | -55.7%
COc1ccccc1NC(=O)c1nnn(Cc2nc(-c3cccc(OC)c3OC)oc2C)c1C | -83.3% (active)
COc1cccc(OCC(=O)NCCc2sc(-c3cccc(F)c3)nc2C)c1 | 11.4%
CCS(=O)(=O)N1CCC2(CC1)CN(S(=O)(=O)c1ccc(C)cc1)[C@H](CO)c1[nH]c3cc(OC)ccc3c12 | 268%
C[C@@H]1CN([C@H](C)CO)C(=O)c2cc(NS(=O)(=O)c3cccs3)ccc2O[C@@H](C)CCCCO[C@@H]1CN(C)C(=O)c1ccncc1 | 14.1%
